The list is not random: actives were taken first. Their share in the collection is about 2.5%.
Exocytosis inh = lytic granule exocytosis inhibition; TALL-104 LAMP-1 surface exposure, flow cytometry; cells stimulated with thapsigargin and PMA; inhibition, % at 10 µM; hit rate 0.66% among 360,000;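 active = inhibition above about 55%, limit read from the data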
PG9 Ab binder = small molecules binding HIV-1 gp120 antibody PG9. hit rate 0.43% among 360,000. AID 624416. TR-FRET gp120-PG9 antibody binding. inhibition, % at 6.7 µM; in the data active = inhibition above about 8.5%
rCAG binder = molecules binding r(CAG) RNA repeats. r(CAG) RNA repeat, TO-PRO-1 dye displacement fluorescence. inhibition, % at 3 µM. hit rate 1.3% among 370,000. AID 651821;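 active = inhibition above the plate cutoff, the mean of all test compounds on that plate plus 3 SD, cut at about 35% in these data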;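 also: 0% = DMSO alone and 100% = 100 µM mitoxantrone as full dye displacement; higher means more dye released from RNA so lower well fluorescence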
ABCB6 inh MLPCN = human ABCB6 transporter inhibition | fluorescence ratio to DMSO, % at 10 µM | K562-ABCB6 porphyrin accumulation, flow cytometry, 1 h; hits give low values | hit rate 0.19% among 360,000 | Q9NP58;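 active = fluorescence ratio to DMSO below 75%, the collection mean minus 3 SD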;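 also: signal is porphyrin accumulated inside mitochondria; 100% equals median channel fluorescence of DMSO control wells; lower ratio means ABCB6 inhibition with less porphyrin fluorescence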
Target sequence (Q9NP58 whole entry, looked up): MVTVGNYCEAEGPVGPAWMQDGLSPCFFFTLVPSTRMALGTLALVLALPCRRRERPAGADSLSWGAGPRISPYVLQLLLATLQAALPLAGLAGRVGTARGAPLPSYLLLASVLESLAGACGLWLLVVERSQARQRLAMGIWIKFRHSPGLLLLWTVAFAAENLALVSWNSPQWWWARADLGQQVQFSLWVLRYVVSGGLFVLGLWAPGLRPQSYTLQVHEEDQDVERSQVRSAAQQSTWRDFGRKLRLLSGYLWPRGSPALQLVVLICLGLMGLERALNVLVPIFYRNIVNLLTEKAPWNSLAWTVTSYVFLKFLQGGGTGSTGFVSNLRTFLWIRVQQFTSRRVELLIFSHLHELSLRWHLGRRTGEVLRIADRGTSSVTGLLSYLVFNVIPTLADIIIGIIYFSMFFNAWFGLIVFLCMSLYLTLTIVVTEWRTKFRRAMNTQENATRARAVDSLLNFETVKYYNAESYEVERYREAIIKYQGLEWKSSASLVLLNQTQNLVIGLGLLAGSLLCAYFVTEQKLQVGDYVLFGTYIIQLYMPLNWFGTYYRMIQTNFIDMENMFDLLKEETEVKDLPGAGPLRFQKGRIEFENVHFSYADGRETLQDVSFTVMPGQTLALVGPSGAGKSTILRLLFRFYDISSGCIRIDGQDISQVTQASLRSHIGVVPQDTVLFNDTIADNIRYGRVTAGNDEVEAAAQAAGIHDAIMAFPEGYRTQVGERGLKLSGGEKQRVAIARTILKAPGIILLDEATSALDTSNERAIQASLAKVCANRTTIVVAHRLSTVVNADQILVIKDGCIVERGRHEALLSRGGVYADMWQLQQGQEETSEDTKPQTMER
rCAG binder conf = r(CAG) RNA repeat binding, confirmation | AID 652065 | hit rate 70% among 4,300 | inhibition, % at 3 µM | shares compounds with rCAG binder | TO-PRO-1 dye displacement fluorescence;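 active = inhibition above a per-plate cutoff, the mean inhibition of sample wells plus 3 SD, cut at about 35% in these data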;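 also: loss of TO-PRO-1 fluorescence as compound displaces dye from 1x1 AA loop RNA; 0% = DMSO only wells and 100% = 100 µM mitoxantrone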
DNA CAG counter = counter-screen for rCAG RNA binders: DNA CAG dye complex inhibitors. shares compounds with rCAG binder. d(CAG) DNA oligo TO-PRO-1 dye displacement, fluorescence. inhibition, % at 3 µM. hit rate 94% among 4,300. AID 652068;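 active = inhibition above its plate's cutoff, the mean test-well inhibition plus 3 SD, cut at about 4.8% in these data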;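 also: 0% = DNA dye mix with DMSO and 100% = 100 µM mitoxantrone; hits displace the dye from DNA and so lower well fluorescence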
DNA CAG DR = disrupts DNA CAG TO-PRO-1 complex in dose response | shares compounds with rCAG binder | DNA CAG/GTC duplex TO-PRO-1 dye displacement fluorescence | IC50, µM | hit rate 20% among 250 | AID 686960; in the data active = IC50 below about 10 µM
The depositor's hits bear a star; i = inactive; . = no result given.

SMILES | Exocytosis inh | PG9 Ab binder | rCAG binder | ABCB6 inh MLPCN | rCAG binder conf | DNA CAG counter | others
O=C(Nc1cccc(C(=O)O)c1)/C(=C\c1ccc2c(c1)OCO2)NC(=O)c1ccc(Br)cc1 | 21.3 | -0.8 | 42.7* | 99.0 | 22.9 | 6.9*
Cc1nc2ccc(S(=O)(=O)Nc3ccc(-c4nc5cccnc5s4)cc3)cc2s1 | -1.0 | -0.7 | 53.0* | 95.0 | 41.8* | 12.4*
O=C(O)c1cccc(NC(=O)c2cn(-c3ccccc3)nc2-c2ccc(F)cc2)c1 | 4.6 | -0.9 | 38.4* | 100.0 | 24.7 | 5.5*
COC(=O)CSc1nc(SC)nc2c1sc1nc(-c3ccco3)c3c(c12)CC(C)(C)OC3 | -3.0 | -1.0 | -0.7 | 96.0 | . | .
O=C(Nc1ccccc1Cl)Nc1ccccc1Cl | -2.4 | 0.3 | -0.5 | 96.0 | . | .
CC(=O)NNC(=O)c1cc2c3ccccc3n(C)c2s1 | 0.1 | -1.2 | 4.5 | 97.0 | . | .
Cc1cc(Cl)ccc1OC(C)C(=O)Nc1ccc(C(=O)Nc2ccccc2C(=O)O)cc1 (stereo unspecified) | 5.8 | -0.9 | 77.2* | 97.0 | 86.6* | 61.8*
CCCCN(C)S(=O)(=O)c1ccc(C(=O)Nc2nnc(-c3ccco3)o2)cc1 | 0.2 | -2.6 | 37.2* | 95.0 | 27.0 | 8.2*
CCC(C)(C)NC(=O)CN(CC1CCCO1)C(=O)CNS(=O)(=O)c1ccccc1 (stereo unspecified) | -7.8 | -1.2 | -2.9 | 97.0 | . | .
COc1cc(OC)c(C2C=CC(=O)CC2)c(OC)c1 (stereo unspecified) | -3.6 | 0.7 | 0.3 | 98.0 | . | .
O=c1c2ccccc2oc2cc(-c3ccc4[nH]ccc4c3)ccc12 | -2.6 | 0.3 | 35.5* | 99.0 | 22.4 | 10.7*
COc1ccccc1NC(=O)c1ccc(NC(=O)CSc2nncn2C)cc1 | 1.0 | -2.5 | -3.2 | 93.0 | . | .
Cc1nn(-c2ccccc2)c(Cl)c1/C=N/NC(N)=O | -14.3 | 1.1 | 1.6 | 94.0 | . | .
CN(CC(=O)Nc1ccc(Cl)cc1)CC(=O)Nc1sc2c(c1C(N)=O)CCC2 | 7.4 | 2.1 | 8.0 | 99.0 | . | .
COc1cccc(/C=C2/C(=O)NN(c3ccc(C)c(C)c3)C2=O)c1 | 1.5 | -2.4 | 71.9* | 95.0 | 34.0 | 9.5*
O=S(=O)(c1ccccc1)N1CCN(Cc2ccccc2)CC1 | -7.5 | 0.2 | -1.9 | 93.0 | . | .
CC(NC(=O)CCn1ccc2cc(S(=O)(=O)N3CCCC3)ccc21)c1ccccc1 (stereo unspecified) | 25.9 | -1.9 | 2.1 | 106.0 | . | .
CC(C)C(=O)NNC(=O)c1cc2sccc2s1 | 15.7 | -0.2 | -0.2 | 96.0 | . | .
COc1cc(/C=N/Nc2ccc(S(N)(=O)=O)cc2[N+](=O)[O-])cc(OC)c1O | 0.4 | -11.1 | 28.6 | 92.0 | . | .
CN(C)S(=O)(=O)c1ccc(C(=O)Nc2nnc(-c3ccco3)o2)cc1 | -2.8 | -2.3 | 3.6 | 96.0 | . | .
C(=N\Nc1ccccc1)/c1nc2ccccc2s1 | -1.6 | 0.0 | 11.1 | 94.0 | . | .
COc1ccc2c(-c3ccccc3)cc(SCC(=O)N(C)C)nc2c1 | 1.6 | -1.6 | -3.9 | 98.0 | . | .
Cc1nc(COC(=O)c2ccc(CO)cc2)cs1 | -3.4 | 0.5 | 6.7 | 91.0 | . | .
Cc1ccc(-n2c(O)c(/C=N/Nc3ccc(S(=O)(=O)N4CCOCC4)cc3[N+](=O)[O-])c3ccccc3c2=O)c(C)c1 | -0.4 | -3.8 | 66.5* | 91.0 | 88.0* | 71.0*
CCCn1nc([N+](=O)[O-])c(C(C#N)c2nc3ccccc3s2)c(Cl)c1=O (stereo unspecified) | 51.8 | -2.6 | 88.2* | 91.0 | 82.6* | 46.0*
SMILES | Exocytosis inh | PG9 Ab binder | rCAG binder | ABCB6 inh MLPCN | rCAG binder conf | DNA CAG counter | others
Cc1ccccc1OCCCC(=O)Nc1ccc(S(=O)(=O)Nc2onc(C)c2C)cc1 | -3.2 | -4.6 | 52.0* | 97.0 | 34.0 | 9.4*
CCC(Oc1ccc(C)cc1)C(=O)Nc1ccccc1C(=O)N1CCOCC1 (stereo unspecified) | 1.1 | -0.3 | -3.5 | 101.0 | . | .
CCOc1cccc2cc(C(=O)Nc3ccccc3-c3ccccc3)c(=O)oc12 | 0.6 | -0.3 | -0.9 | 102.0 | . | .
C[C@@H]1CCCCO[C@H](CN(C)Cc2ccc(C(=O)O)cc2)[C@H](C)CN([C@@H](C)CO)C(=O)c2cc(NC(=O)Nc3ccc(C(F)(F)F)cc3)ccc2O1 | -0.5 | -1.8 | 49.8* | 100.0 | 53.0* | 14.7*
Cc1ccc(C(=O)N(C)[C@H]2C[C@H]3c4[nH]c5c(-c6cccc(C)c6)cccc5c4CCN3C[C@H]2[C@H](C)O)cc1 | . | . | 3.8 | . | . | .
Cc1c(O)nc(SCC(=O)Nc2ccc3c4c(cccc24)CC3)n(-c2ccc(F)cc2)c1=O | 0.4 | -1.2 | 45.5* | 102.0 | 29.8 | 8.3*
COc1ccc(C(=O)Nc2ccc(S(=O)(=O)Nc3cnc4ccccc4n3)cc2)cc1 | 0.5 | -1.0 | 45.9* | 101.0 | 27.7 | 5.7*
Cc1ccc2c(c1)-c1c(cnn1CC(=O)NCCc1ccccc1F)CO2 | . | . | 1.4 | . | . | .
COc1cccc(N2CC(NS(=O)(=O)c3cccnc3)CC2=O)c1 (stereo unspecified) | 20.3 | -0.9 | 0.9 | 98.0 | . | .
Cc1ccc(S(=O)(=O)N2[C@@H](c3ccccc3F)C(C(=O)O)=CC[C@H]2c2cccs2)cc1 | 3.7 | -1.3 | 45.2* | 101.0 | 46.4* | 12.1*
O=c1cc(CO)oc(CN2CCN(c3cccc(C(F)(F)F)c3)CC2)c1O | -1.5 | 0.6 | 3.2 | 91.0 | . | .
COCCNC(=S)Nc1cc(OC)c(OC)cc1C#N | -1.8 | -1.3 | -1.6 | 97.0 | . | .
O=[N+]([O-])c1ccccc1C(=Nc1ccccc1)c1c(O)cc(O)cc1O | 5.1 | 0.9 | 45.4* | 102.0 | 11.9 | 7.7*
COc1cccc(/C=C2/C(=O)NN(c3ccc(F)cc3)C2=O)c1 | -3.4 | 0.4 | 10.2 | 99.0 | . | .
CCN(CC)S(=O)(=O)c1cccc(-c2n[nH]c(=S)n2/N=C/c2ccc(Br)cc2)c1 | -0.7 | -2.1 | 78.5* | 93.0 | 83.0* | 47.9*
Nc1ccn([C@@H]2O[C@H](C(=O)N3CCN(C(=O)C(F)(F)F)CC3)[C@@H](O)[C@H]2O)c(=O)n1 | . | -0.2 | 2.1 | . | . | .
N=C1SC(c2ccccc2)C(=O)N1c1ncc(Cc2ccccc2Cl)s1 (stereo unspecified) | -4.0 | -3.1 | 58.0* | 98.0 | 71.9* | 31.5* | DNA CAG DR=i
O=C(Cc1ccc(S(=O)(=O)N2CCOCC2)s1)OCc1ccc(Cl)cc1 | 11.4 | 0.0 | 12.5 | 98.0 | . | .
Cc1ccc(CN2CC(N3CCN(C)CC3)CS2(=O)=O)cc1 (stereo unspecified) | 5.0 | -0.6 | -0.5 | 96.0 | . | .
O=C(CN1CCN(C(=O)c2ccc(-c3nc4ccccc4s3)o2)CC1)Nc1ccc(F)cc1 | 0.2 | -2.9 | 2.5 | 102.0 | . | .
Cc1ccc(NC(=O)CN2C(=O)S/C(=C\c3cc(C)n(-c4cccc(C(=O)O)c4)c3C)C2=O)cc1 | -1.5 | -1.1 | 72.3* | 97.0 | 71.5* | 31.5* | DNA CAG DR=i
Cc1ccc(S(=O)(=O)N2[C@@H](c3cccc(Cl)c3)C(C(=O)O)=CC[C@H]2c2cccc(C)c2)cc1 | -4.2 | 0.6 | 9.7 | 95.0 | . | .
Cc1ccc(C2CC2C(=O)NNC(=S)Nc2cccc(Cl)c2)cc1 (stereo unspecified) | -0.7 | 0.1 | 51.7* | 95.0 | 50.6* | 18.9*
CC(Oc1ccc(Br)cc1)C(=O)Nc1ccc(S(=O)(=O)Nc2nccs2)cc1 (stereo unspecified) | -1.4 | -1.2 | 51.8* | 96.0 | 33.5 | 9.4*
